Laboratory results from the supplement of paper PMC7156485.
A number with no mark means an inactive call.

Tested on: HCC1569
Experiment: H1.0 immunofluorescence intensity relative to DMSO (% of DMSO); higher = stronger H1.0 induction, active = 140 or more
Details: concentration: 10 µM; 24 h
In short: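 For HCC1569 and TDF cells, compounds at 10 µM were applied for 24 h at 37 °C in triplicate in 384-well plates. Cells were fixed in 3.7% formaldehyde, stained for H1.0 and with DAPI, and imaged at ×10 over six fields per well. The endpoint, H1.0 nuclear intensity or cell number, is shown as percent of the plate control using the median of replicates. Positional effects were smoothed for HCC1569 only.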
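Also: TDF is a line of transformed human dermal fibroblasts of mesenchymal origin.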

| SMILES | H1.0 immunofluorescence intensity |
| --- | --- |
| CC1CC(C)C(=O)C(C(O)CC2CC(=O)NC(=O)C2)C1 (stereo not given) [Cycloheximide] | 139 |
| COc1cc(C2c3cc4c(cc3C(O)C3COC(=O)C23)OCO4)cc(OC)c1O (stereo not given) [4'-Demethylpipodophyllotoxin] | 132 |
| COc1ccc2c(c[n+](C)c3c4cc5c(cc4ccc23)OCO5)c1OC.[Cl-] [Chelerythrine Chloride] | 123 |
| Cc1sc2ccccc2c1CC1=NCCN1.O=C(O)C(=O)O [Benazoline oxalate] | 81.1 |
| NCC(CC(=O)O)c1ccc(Cl)cc1 (racemic) | 99.1 |
| CC(C)(C)NCC(O)c1ccccc1Cl.Cl (stereo not given) [Tulobuterol hydrochloride] | 96.4 |
| CCCCc1ccc(C(=O)O)nc1 [Fusaric acid] | 88.6 |
| Cl.Cl.Oc1ccc2c3c1OC1c4[nH]c5c(c4CC4(O)C(C2)N(CC2CC2)CCC314)CC1(O)C2Cc3ccc(O)c4c3C1(CCN2CC1CC1)C5O4 (stereo not given) [nor-Binaltorphimine dihydrochloride] | 89.7 |
| CC=C1CN2CCC34C(=C(CC=O)C1CC23)Nc1ccccc14 (stereo not given) [Norfluorocurarine] | 96.3 |
| CCNC(=O)C[C@@H]1N=C(c2ccc(Cl)cc2)c2cc(OC)ccc2-n2c(C)nnc21 | 198 (active) |
| COC(=O)c1cc2c(cn1)[nH]c1ccccc12 [Methyl beta-carboline-3-carboxylate] | 95.3 |
| COC1C=C2CCN(C)C2C2c3cc4c(cc3C(=O)OC12)OCO4.O=[N+]([O-])O (stereo not given) [Ungerine nitrate] | 88.8 |
| CCCCC(C#N)(Cn1cncn1)c1ccc(Cl)cc1 (stereo not given) [Myclobutanil] | 102 |
| CC(C)CC1C(=O)N2CCCC2C2(O)OC(NC(=O)C3C=C4c5cccc6[nH]c(Br)c(c56)CC4N(C)C3)(C(C)C)C(=O)N12.CS(=O)(=O)O (single isomer, unassigned; (+)) [(+)-Bromocriptine methanesulfonate] | 108 |
| Fc1cc(F)c2c(c1)C1C=CCC1C(c1cccnc1)N2 (stereo not given) | 169 (active) |
| CC12CCC3C(CCC4=C(O)C(=O)CCC43C)C1CCC2=O (stereo not given) [Formestane] | 111 |
| Cl.NCC#Cc1ccccc1 [3-Phenylpropargylamine hydrochloride] | 102 |
| CC1=C(O)C(=O)C=C2C1=CC=C1C2(C)CCC2(C)C3CC(C)(C(=O)O)CCC3(C)CCC12C (stereo not given) [Celastrol] | 114 |
| COc1cc(C2c3cc4c(cc3C(O)C3COC(=O)C23)OCO4)cc(OC)c1OC (stereo not given) [Podophyllotoxin] | 128 |
| CC(C)CC1C(=O)N2CCCC2C2(O)OC(NC(=O)C3C=C4c5cccc6[nH]c(Br)c(c56)CC4N(C)C3)(C(C)C)C(=O)N12.CS(=O)(=O)O (stereo not given) [Bromocriptine mesylate] | 102 |
| C=CC12CN(C)C3C4COC(CC41)C1(C(=O)Nc4ccccc41)C32.Cl (stereo not given) | 94.5 |
| CN1C2CCCC1CC(=O)C2.Cl | 94.5 |
| Cl.c1ccc(C2CC2)c(OCC2=NCCN2)c1 [Cirazoline hydrochloride] | 87.7 |
| Cl.O=C1CCC2(O)C3Cc4ccc(O)c5c4C2(CCN3CC2CC2)C1O5 (stereo not given) [Naltrexone.HCl] | 99.8 |
| Cl.O=C1CCC2(O)C3Cc4ccc(O)c5c4C2(CCN3CC2CC2)C1O5 (stereo not given) [Naltrexone hydrochloride] | 96 |
| CCCC(=O)OCC[N+](C)(C)C [Butyrylcholine] | 111 |
| CCS(=O)(=O)Nc1cccc(C(=C2CCCCC2)c2cnc[nH]2)c1 | 92.5 |
| Cc1ncc(CNC(=O)N(CCCl)N=O)c(N)n1.Cl [Nimustine hydrochloride] | 94.4 |
| O=C1C=CC(=O)C=C1 [p-Benzoquinone] | 93.3 |
| COC(C(=O)C(O)C(C)O)C1Cc2cc3cc(OC4CC(OC5CC(O)C(OC)C(C)O5)C(OC(C)=O)C(C)O4)c(C)c(O)c3c(O)c2C(=O)C1OC1CC(OC2CC(OC3CC(C)(O)C(OC(C)=O)C(C)O3)C(O)C(C)O2)C(O)C(C)O1 (stereo not given) [Chromomycin A3] | 196 (active) |
